Data from the OligoGym collection.

What follows are sequences tested against DAGLA (assay: pooled miR-30 sensor sort-seq; sequence = guide strand). Details: shRNA.
Further: reference of the scale not given here.

Sequence | sensor-assay potency score (higher = more potent)
TTGTAGTTCTCCAGCACCTTGT | -0.221
TTCATCTGAGAGTCTGTCTTGT | 0.509
TTGGCAGTGAGGTCGTTGCAGG | -1.13
TCTTCTTGATGTACTCAGCTGA | 0.266
TAGCGGAGCATCTCTTGTGAAT | -1.2
TAAACATGTACAGCACTGCAGG | -1.11
TTAGGAACGGTGCACACTCATG | -1.56
TTGAGGGTCGGATACTGTGGGC | -1.18
TAGTTCTCCAGCACCTTGTTGA | -0.467
TTTCATCTGAGAGTCTGTCTTG | 0.187
TATATTTATAGAATAAGCTATA | -0.774
TTTTACAGCAATATTAGTTTGG | 0.015

What follows are sequences tested against DAZ2 in the same assay as above. Details: shRNA.

Sequence | sensor-assay potency score (higher = more potent)
TCGTGATTATCTTCACTTCTTT | -0.86
TGGATAAGCAGAATAAGCCTGA | -0.294
TATACAGGCAACTGATATCCAG | -0.956

The sequences below were run against DCAF4L2 in the same assay as above. Details: shRNA.

Sequence | sensor-assay potency score (higher = more potent)
TACCTATGAACAGCGACGCTGG | -0.732
TTTTCTTTTGTCAACTGCCCAT | -0.395
TAGCTGGTTCTTTCGTAGCATG | -1.53
TGTATCTTCTCTATTGACCTAT | 0.0322
TAAACATCTCACAAACTGCTGC | -0.0348
TTAACTGAAACAACTTTACAGA | -0.678
TTGGAGTATCTGCAAGTCCCAC | -0.914
TTATCTTTGACACTGAGCCCTT | -0.414
TACTGTGTTACACATTTAGTGG | -1.02
TCTGACTGTCTTTTTCTGCTTG | 0.906
TTCTTCGTTCACATGCACGGGT | 0.233
TTTGCAGAGAAGTCACTGCTGA | 0.521

Each sequence was assayed against DCHS2 in the same assay as above. Details: shRNA.

Sequence | sensor-assay potency score (higher = more potent)
TAATCTAGAATCGCTTTTGTTG | -0.749
TGAATTATCATTCTCATCCTGT | 0.421
TTCATAGTCAAACTGTCGCCGC | -0.481
TATATCAGTCACCTGTACCTTG | 0.322
TGTACCTTGATTACAGTCGTAT | -0.366
ATACTTATTAAACTCAACCATT | -1.29
TAGAAAGAAACAAGTCTCCGGT | 0.782
TTATAGTAAAGCACTCATCAGT | -0.223
TTGAGAACATAAACTGAGGTGC | 0.162
TAGAATAGGTCAATTCTCCATA | -0.353
TTTTCTGGAACAATACAGCTGA | 0.21
TGGATTATCATTGACATCCAGC | -1.15
